The test system of experiment [1] is Human papillomavirus type 1a protein E7 (residues 44-93). The experiment is described as follows: HPV1a E7 fragment binders on microarrays, primary screen, biochemical, small-molecule microarray, residues 44-93, 635 nm fluorescence (AID 1108).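 Also: E7 fragment applied at 1 µg/mL in TBST for 1 h at 4 C; score combines spot fluorescence with its signal to noise ratio.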 The conditions noted are these: small-molecule microarray binding, fluorescence 635 nm; higher = more signal.
A short description of experiment [2]: modulators of HCV replicon luciferase signal, primary screen, HCV replication inhibitor project, Huh7 cells, luciferase reporter (AID 1109).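 Also: huh7 hepatoma cells harbouring a luciferase neomycin HCV replicon reporter; luciferase luminescence as measure of HCV replicon replication; test concentration not given here.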 The conditions noted are these: 48 h, higher = more signal. For orientation: A replicon is a self-replicating genome or part of one, used to study replication in cells.
Experiment [3] addresses Left-right determination factor 2 (Homo sapiens) (UniProt O00292). The experiment is described as follows: LEFTY2 binders on small-molecule microarrays, primary screen, biochemical, small-molecule microarray, 635 nm fluorescence scan (AID 1110). The conditions noted are these: LEFTY2 binding, higher = more signal.
The target of experiment [4] is Calmodulin-1 (Homo sapiens) (UniProt P0DP23). The experiment is described as follows: CALM1 binders on microarrays, EGTA buffer, profiling panel, biochemical, small-molecule microarray, Cy5-labelled CALM1 (AID 1111).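 Also: labelled calmodulin applied in Tris saline Tween buffer holding calcium plus EGTA and DTT.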 The conditions noted are these: Cy5-CALM1 binding fluorescence, higher = more signal.
Experiment [5] shares this target. Put plainly: calcium-bound CALM1 binders on microarrays, profiling panel, artefact control for SMM control-protein annotation, biochemical, small-molecule microarray, Cy5-labelled CALM1, plus calcium (AID 1112).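 Also: score merges spot fluorescence with signal to noise from triplicate slides.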 The settings on record: Cy5-CALM1 binding fluorescence, higher = more signal.
The nature of experiment [6]: small-molecule microarray binders of probe aWnt5a, primary screen, biochemical, biotinylated probe, 635/667 nm fluorescence (AID 1113).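 Also: score merges 667 nm fluorescence intensity with signal-to-noise per printed feature.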 The conditions noted are these: higher = more signal.
The nature of experiment [7]: small-molecule microarray binders of probe aShh, primary screen, biochemical, biotinylated probe, 635/667 nm fluorescence (AID 1114).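 Also: probe is biotin-labelled aShh protein from a stem cell growth factor screen; measures binding of labelled protein to compounds printed on the slide; score merges feature fluorescence at 667 nm with signal-to-noise.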 The settings on record: higher = more signal.
Experiment [8] in a line: small-molecule microarray binders of probe aNog, primary screen, biochemical, biotinylated probe, 635/667 nm fluorescence (AID 1115).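 Also: probe is biotinylated aNog protein used at 0.15 µg/mL for 1 h at 4 C; z-score combines 667 nm fluorescence of each spot with its signal to noise.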 The settings on record: higher = more signal.
For experiment [9], the target named is Torsin-1A-interacting protein 1 (Homo sapiens) (UniProt Q5JTV8). Put plainly: LAP1 binders from COS7 cell lysate, primary screen, small-molecule microarray, 635/667 nm fluorescence (AID 1116). The conditions noted are these: COS7-hLAP1 lysate binding, 635 nm fluorescence, higher = more signal.
The target of experiment [10] is Alpha-bungarotoxin (Bungarus multicinctus) (UniProt P60615). The experiment is described as follows: alpha-bungarotoxin binders on microarray, profiling panel, artefact control for SMM control protein annotation, biochemical, small-molecule microarray, Alexa647 label, 635/667 nm fluorescence (AID 1117). The settings on record: alpha-BTX-A647 binding fluorescence, higher = more signal.
Chain of Alpha-bungarotoxin (Bungarus multicinctus) (P60615 whole entry, looked up): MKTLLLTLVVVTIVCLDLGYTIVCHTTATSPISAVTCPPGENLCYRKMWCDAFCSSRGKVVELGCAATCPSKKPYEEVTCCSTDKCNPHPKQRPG

Chain of Torsin-1A-interacting protein 1 (Homo sapiens) (Q5JTV8 whole entry, looked up): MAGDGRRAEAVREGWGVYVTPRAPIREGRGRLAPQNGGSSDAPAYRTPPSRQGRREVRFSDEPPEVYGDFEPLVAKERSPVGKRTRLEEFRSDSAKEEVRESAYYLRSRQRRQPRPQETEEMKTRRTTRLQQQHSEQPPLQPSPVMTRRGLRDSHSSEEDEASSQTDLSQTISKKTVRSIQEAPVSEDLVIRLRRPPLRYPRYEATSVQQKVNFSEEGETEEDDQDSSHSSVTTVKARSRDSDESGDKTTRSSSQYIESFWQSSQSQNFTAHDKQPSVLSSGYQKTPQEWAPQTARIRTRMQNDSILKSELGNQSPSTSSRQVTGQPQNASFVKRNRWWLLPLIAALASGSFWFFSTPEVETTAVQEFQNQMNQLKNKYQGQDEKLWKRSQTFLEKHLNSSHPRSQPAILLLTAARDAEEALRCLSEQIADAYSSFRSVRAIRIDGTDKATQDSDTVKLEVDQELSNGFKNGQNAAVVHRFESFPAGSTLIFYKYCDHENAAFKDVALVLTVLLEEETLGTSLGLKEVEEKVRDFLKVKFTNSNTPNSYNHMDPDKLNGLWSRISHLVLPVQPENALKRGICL
Chain of Left-right determination factor 2 (Homo sapiens) (O00292 whole entry, looked up): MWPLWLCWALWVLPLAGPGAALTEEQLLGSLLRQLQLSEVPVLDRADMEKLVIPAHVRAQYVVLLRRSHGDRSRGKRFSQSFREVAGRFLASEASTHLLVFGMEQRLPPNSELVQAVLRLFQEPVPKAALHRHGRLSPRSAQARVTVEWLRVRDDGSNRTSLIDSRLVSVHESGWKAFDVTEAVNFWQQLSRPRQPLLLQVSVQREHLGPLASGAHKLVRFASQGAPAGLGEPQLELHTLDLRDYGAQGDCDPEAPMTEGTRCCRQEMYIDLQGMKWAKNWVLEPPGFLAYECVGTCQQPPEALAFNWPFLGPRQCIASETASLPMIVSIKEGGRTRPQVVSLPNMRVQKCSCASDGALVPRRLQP

As for `CC(C)(C)N1C(=O)[C@H]2[C@H]3[C@H](O)[C@H](O)CC(=O)[C@@H]3CC[C@H]2C1=O`, the composite z-score was 0.3 in experiment [1]; 0.709 in experiment [3]; -0.339 in [4]; -0.518 in experiment [5]; -0.0125 in experiment [6]; 0.0121 in experiment [7]. Also, the composite z-score is -0.108 in [8], 0.804 in [9] and 0.106 in [10]. The same compound gave a z-score in experiment [2] of 0.6.
As for `CC(C)CON=C1C[C@@H](O)[C@@H](O)[C@@H]2[C@@H]3C(=O)N(c4ccc(F)cc4F)C(=O)[C@@H]3CC[C@H]12`, the composite z-score in [1] was 1.38; in experiment [3], 0.923; in experiment [4], 0.0597; in experiment [5], -0.809; in [6], -0.0735; in experiment [7], -0.0169. Moreover, the composite z-score is 0.106 in experiment [8], 0.272 in experiment [9] and 0.198 in [10]. Besides, the z-score in [2] was -0.666.
With `CCOC(=O)[C@H](CC(C)C)NC(=O)CCC1CC(OC(=O)NCc2cccc3ccccc23)CC2(CCCC(COC(=O)NCCCN3CCCC3=O)O2)O1` (stereo not given in full), the composite z-score is 1.15 in [1]; 0.446 in [3]; 0.446 in experiment [4]; -0.385 in experiment [5]; -0.194 in [6]; -0.206 in experiment [7]. The composite z-score is -0.467 in [8], 0.196 in [9] and 0.754 in [10]. Besides, the z-score in experiment [2] was -1.12.
As for `C[C@H]1CC[C@H]2C(=O)OC(CO)CN2[C@@H]1c1ccc(Br)cc1` (stereo not given in full), the composite z-score is -0.558 in [1]; 0.137 in experiment [3]; -0.201 in [4]; -0.607 in experiment [5]; -0.0778 in experiment [6]; 0.0284 in experiment [7]. The values for the composite z-score in experiment [8], in experiment [9] and in experiment [10] were -0.178, -0.303 and 0.867, respectively. The compound further gave a z-score in experiment [2] of -0.125.
In the case of `CCOC(=O)[C@H](CC(C)C)NC(=O)CCC1CC(OC(=O)NCc2ccc3c(c2)OCO3)CC2(CCCC(COC(=O)NCCCN3CCCC3=O)O2)O1` (stereo not given in full), the composite z-score in experiment [1] was 1.26; in [3], 0.563; in experiment [4] it was 0.542; in experiment [5], -0.348; in [6], -0.0519; in experiment [7], -0.0073. For the same compound, the results for the composite z-score in [8], in [9] and in experiment [10] were -0.158, 0.0469 and 0.758, respectively. In experiment [2], the z-score was -0.584.
Turning to `COC(=O)CC=C[C@@H](C)[C@@H](C=NO[C@H](C)c1cn([C@H](CO)Cc2ccccc2)nn1)OC`, the composite z-score is 0.319 in [1]; 1.1 in [3]; -1.03 in experiment [4]; -1.24 in experiment [5]; -0.0179 in experiment [6]; -0.138 in [7]. For the same compound, the composite z-score is -0.191 in [8], 0.427 in experiment [9] and 0.608 in experiment [10]. The z-score in [2] is -1.3.
For the compound `C=CC[C@@H]1C=C[C@H](ON=C(C)CCN2CCc3nc(-c4ccccc4)c(-c4ccccc4)cc3C2)[C@@H](CO)O1`, the composite z-score in experiment [1] is 1.36; in experiment [3], 0.407; in experiment [4] it was 0.636; in experiment [5], -0.252; in experiment [6], -0.0735; in [7] it was -0.0626. Moreover, the figures for the composite z-score in experiment [8], in experiment [9] and in experiment [10] were -0.303, 0.782 and 0.729, respectively. This compound came in with a z-score in experiment [2] of -1.81.
For `CO[C@H]1COC(=O)[C@@H](C)COC(=O)[C@H](COCc2ccccc2)NC(=O)CC=C[C@H]1C`, the composite z-score was -1.39 in experiment [1]; 1.23 in [3]; -3.3 in experiment [4]; -3.53 in [5]; -0.247 in [6]; 0.0062 in experiment [7]. The composite z-score is 0.0139 in [8], -0.526 in [9] and -0.445 in experiment [10]. Moreover, in experiment [2], the z-score is -0.292.
Regarding `C=CC[C@@H]1C=C[C@H](ON=C2[C@H]3CCn4c(=O)n(-c5ccccc5)c(=O)n4[C@H]3[C@H](O)[C@@H]3O[C@H]23)[C@@H](CO)O1`, the composite z-score in experiment [1] is -0.268; in experiment [3], 0.402; in experiment [4] it was 0.991; in experiment [5] it was -0.0461; in [6], -0.147; in experiment [7], -0.0752. For the same compound, the results for the composite z-score in experiment [8], in experiment [9] and in experiment [10] were -0.534, 0.16 and 0.744, respectively. The z-score in [2] was -3.56.
For the compound `C[C@@H](ON=C1[C@H]2CCn3c(=O)n(-c4ccccc4)c(=O)n3[C@H]2[C@H](O)[C@@H]2O[C@H]12)c1cn([C@@H]2COC[C@H]2O)nn1`, the composite z-score in [1] was 0.361; in experiment [3], 0.698; in experiment [4] it was -0.287; in experiment [5], -0.568; in [6] it was -0.119; in experiment [7], 0.0611. For the same compound, the composite z-score in [8] worked out at 0.139; in [9], 0.07; in experiment [10], 0.237. This compound had a z-score in [2] of -2.38.
For `COC(=O)[C@H](C)NC(=O)CCC1CC(OC(=O)NCCc2ccc(F)cc2)CC2(CCCC(COC(=O)NCCC(C)C)O2)O1` (stereo not given in full), the composite z-score in experiment [1] was 0.466; in experiment [3], 0.482; in experiment [4] it was 0.0458; in experiment [5], -0.233; in experiment [6], -0.119; in experiment [7] it was 0.0483. Moreover, the composite z-score is -0.254 in [8], 0.189 in experiment [9] and 1.07 in experiment [10]. In experiment [2], this compound came in with a z-score of 0.839.
Regarding `COc1ccc(O[C@H]2C=C[C@@H](c3ccccc3)O[C@@H]2COC(=O)CCC(C)=NO[C@@H]2O[C@H](COC(C)=O)[C@@H](OC(C)=O)[C@H](OC(C)=O)[C@H]2OC(C)=O)cc1`, the composite z-score in experiment [1] was 1.29; in experiment [3], 0.511; in [4], -0.126; in [5], -0.643; in experiment [6] it was -0.0944; in experiment [7] it was -0.206. Further, the composite z-score was -0.53 in experiment [8], 0.38 in [9] and 0.731 in experiment [10]. This compound came in with a z-score in experiment [2] of -1.88.
Regarding `CO[C@@H]1COC(=O)[C@@H](C)NC(=O)CC=C[C@@H](C)[C@H](NS(=O)(=O)c2ccc(C)cc2)COC(=O)[C@H](C)NC(=O)CC=C[C@H]1C`, the composite z-score in experiment [1] was -0.0926; in experiment [3], 0.765; in [4], -1.74; in [5], -1.94; in [6] it was -0.0045; in experiment [7], -0.0709. Further, the composite z-score is -0.433 in [8], 0.392 in [9] and -0.744 in experiment [10]. In experiment [2], the z-score is 0.0975.
As to `CC(C)CCN1CCc2nc(COc3ccccc3)c3c(c2C1)CO[C@@H](C)C3`, the composite z-score in experiment [1] was 0.25; in [3], 0.0637; in experiment [4] it was 0.683; in experiment [5] it was 0.0677; in experiment [6] it was -0.118; in experiment [7], 0.0796. Also, the values for the composite z-score in [8], in experiment [9] and in experiment [10] were 0.15, 0.686 and 0.221, respectively. Besides, in [2], the z-score worked out at 0.911.
`COc1ccc(COC(=O)NN=C2C[C@@H](O)[C@@H](O)[C@@H]3[C@@H]4C(=O)N(c5ccc(F)cc5F)C(=O)[C@@H]4CC[C@H]23)cc1`: the composite z-score in [1] was -0.246; in experiment [3], -0.551; in experiment [4], -0.252; in experiment [5], -0.318; in [6], -0.169; in [7] it was -0.0769. Also, the values for the composite z-score in experiment [8], in experiment [9] and in experiment [10] were -0.273, -0.724 and 0.616, respectively. For the same compound, in experiment [2], the z-score is -0.107.
As to `COC(=O)[C@H](C)NC(=O)CCC1CC(OC(=O)NCCc2ccc(F)cc2)CC2(CCCC(COC(=O)NCc3cccc(C(F)(F)F)c3)O2)O1` (stereo not given in full), the composite z-score was 0.518 in [1]; 0.749 in experiment [3]; -0.0669 in experiment [4]; -0.23 in [5]; -0.146 in [6]; -0.59 in experiment [7]. The composite z-score in experiment [8] is -0.302; in experiment [9], 0.322; in [10] it was -0.131. Moreover, the z-score in experiment [2] is -0.377.
With `CO[C@@H]1COC(=O)[C@H](CCSC)NC(=O)CC=C[C@@H](C)COC(=O)[C@H](C)NC(=O)CC=C[C@H]1C`, the composite z-score in experiment [1] was 0.677; in [3], 1.19; in [4], -0.886; in experiment [5], -1.04; in experiment [6], -0.0179; in experiment [7], -0.221. The composite z-score in experiment [8] was -0.0604; in experiment [9], -0.185; in experiment [10] it was -0.155. The z-score in experiment [2] was -0.62.

For the origin of these results see PubChem BioAssay.
